Reference: the supplement of paper PMC12819154, “High-throughput peptide-centric local stability assay extends protein–ligand identification to membrane proteins, tissues and bacteria” (Nature Structural & Molecular Biology, 2025)

Compound: CN[C@@H]1C[C@H]2O[C@@](C)([C@@H]1OC)n1c3ccccc3c3c4c(c5c6ccccc6n2c5c31)C(=O)NC4 [staurosporine]
Assay: log2 fold change of tryptic peptide abundance, ligand vs vehicle (limited proteolysis) (log2 ratio); higher = more trypsin-susceptible (destabilized)
Settings: ligand concentration: 20 uM; sample: K562 cleared lysate; digestion: 4 min, 22 C (HT-PELSA RT4min, Orbitrap Astral)

UniProt Q8IYB3, sequence (Q8IYB3 whole entry): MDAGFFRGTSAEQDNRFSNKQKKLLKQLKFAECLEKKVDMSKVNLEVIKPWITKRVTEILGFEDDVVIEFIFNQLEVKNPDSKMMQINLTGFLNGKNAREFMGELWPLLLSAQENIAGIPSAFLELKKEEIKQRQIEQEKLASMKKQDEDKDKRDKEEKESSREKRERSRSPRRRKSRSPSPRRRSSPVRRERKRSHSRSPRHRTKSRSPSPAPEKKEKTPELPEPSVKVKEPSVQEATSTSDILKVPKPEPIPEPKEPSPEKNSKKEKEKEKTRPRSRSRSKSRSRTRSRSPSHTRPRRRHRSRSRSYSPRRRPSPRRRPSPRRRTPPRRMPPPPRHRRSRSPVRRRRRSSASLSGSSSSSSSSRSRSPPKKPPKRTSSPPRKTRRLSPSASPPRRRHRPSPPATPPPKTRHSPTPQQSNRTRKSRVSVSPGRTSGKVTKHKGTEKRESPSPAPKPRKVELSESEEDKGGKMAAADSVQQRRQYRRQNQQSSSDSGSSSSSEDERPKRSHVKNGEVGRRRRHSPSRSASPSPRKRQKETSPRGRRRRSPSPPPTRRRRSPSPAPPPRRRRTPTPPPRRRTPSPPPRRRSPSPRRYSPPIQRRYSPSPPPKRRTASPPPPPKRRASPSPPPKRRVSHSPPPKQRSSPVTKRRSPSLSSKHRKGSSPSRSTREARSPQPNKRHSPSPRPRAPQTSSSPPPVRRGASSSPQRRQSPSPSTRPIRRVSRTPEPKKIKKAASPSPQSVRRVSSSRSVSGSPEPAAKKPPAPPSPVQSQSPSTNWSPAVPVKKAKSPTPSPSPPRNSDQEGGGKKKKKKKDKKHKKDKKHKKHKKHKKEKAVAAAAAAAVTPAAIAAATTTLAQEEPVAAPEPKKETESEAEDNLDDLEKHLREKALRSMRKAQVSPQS
UniProt Q8IVT5, sequence (Q8IVT5 whole entry): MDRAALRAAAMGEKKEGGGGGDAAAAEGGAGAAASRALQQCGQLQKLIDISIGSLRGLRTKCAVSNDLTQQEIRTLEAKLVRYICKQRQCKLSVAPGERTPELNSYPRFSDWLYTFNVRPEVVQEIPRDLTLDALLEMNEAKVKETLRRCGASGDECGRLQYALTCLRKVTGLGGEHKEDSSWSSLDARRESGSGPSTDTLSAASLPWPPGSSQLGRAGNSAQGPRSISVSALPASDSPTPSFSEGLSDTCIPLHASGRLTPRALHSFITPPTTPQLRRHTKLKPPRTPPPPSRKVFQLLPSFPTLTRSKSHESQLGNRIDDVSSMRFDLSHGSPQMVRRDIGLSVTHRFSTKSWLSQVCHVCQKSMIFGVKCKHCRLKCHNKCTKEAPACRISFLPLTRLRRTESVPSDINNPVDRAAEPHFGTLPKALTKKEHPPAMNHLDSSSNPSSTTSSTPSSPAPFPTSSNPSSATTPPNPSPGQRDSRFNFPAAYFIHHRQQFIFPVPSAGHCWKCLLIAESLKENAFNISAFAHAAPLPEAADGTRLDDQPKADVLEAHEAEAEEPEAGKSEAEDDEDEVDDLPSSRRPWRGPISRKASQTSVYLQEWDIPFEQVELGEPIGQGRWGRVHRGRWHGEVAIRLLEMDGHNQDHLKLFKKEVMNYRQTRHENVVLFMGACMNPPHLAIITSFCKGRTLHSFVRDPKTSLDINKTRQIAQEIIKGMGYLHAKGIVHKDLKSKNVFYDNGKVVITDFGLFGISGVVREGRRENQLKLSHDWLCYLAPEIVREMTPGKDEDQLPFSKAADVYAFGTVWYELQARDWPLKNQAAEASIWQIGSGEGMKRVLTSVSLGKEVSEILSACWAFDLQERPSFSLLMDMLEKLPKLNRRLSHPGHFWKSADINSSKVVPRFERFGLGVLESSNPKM
UniProt Q13177, sequence (Q13177 whole entry): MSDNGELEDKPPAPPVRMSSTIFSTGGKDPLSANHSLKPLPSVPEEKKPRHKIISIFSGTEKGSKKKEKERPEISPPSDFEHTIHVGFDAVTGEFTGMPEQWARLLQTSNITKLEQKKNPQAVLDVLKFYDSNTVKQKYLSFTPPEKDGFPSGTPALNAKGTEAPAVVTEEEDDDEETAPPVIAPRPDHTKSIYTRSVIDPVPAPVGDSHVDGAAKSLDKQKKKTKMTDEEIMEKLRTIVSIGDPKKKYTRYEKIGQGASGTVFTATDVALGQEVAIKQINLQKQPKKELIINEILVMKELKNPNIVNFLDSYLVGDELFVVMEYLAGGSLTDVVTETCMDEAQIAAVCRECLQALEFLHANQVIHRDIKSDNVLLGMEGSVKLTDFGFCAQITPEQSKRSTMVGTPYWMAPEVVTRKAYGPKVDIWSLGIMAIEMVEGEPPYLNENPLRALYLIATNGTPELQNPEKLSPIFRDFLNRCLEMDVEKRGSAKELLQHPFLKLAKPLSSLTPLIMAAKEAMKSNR
UniProt Q00537, sequence (Q00537 whole entry, looked up): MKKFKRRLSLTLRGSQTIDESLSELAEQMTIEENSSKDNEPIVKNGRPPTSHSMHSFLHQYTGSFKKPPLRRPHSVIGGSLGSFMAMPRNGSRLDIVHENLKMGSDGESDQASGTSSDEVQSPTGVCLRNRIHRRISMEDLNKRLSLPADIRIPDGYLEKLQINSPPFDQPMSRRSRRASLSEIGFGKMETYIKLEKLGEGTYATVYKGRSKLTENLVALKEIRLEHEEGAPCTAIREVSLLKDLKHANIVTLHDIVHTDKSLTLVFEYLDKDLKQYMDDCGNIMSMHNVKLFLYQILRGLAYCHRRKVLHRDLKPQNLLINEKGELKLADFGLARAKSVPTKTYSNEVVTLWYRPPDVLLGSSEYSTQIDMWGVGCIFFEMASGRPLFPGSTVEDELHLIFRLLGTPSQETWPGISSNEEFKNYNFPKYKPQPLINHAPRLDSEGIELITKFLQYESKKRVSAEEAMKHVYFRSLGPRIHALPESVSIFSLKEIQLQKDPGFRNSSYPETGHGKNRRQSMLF
UniProt Q9BVS4, sequence (Q9BVS4 whole entry, looked up): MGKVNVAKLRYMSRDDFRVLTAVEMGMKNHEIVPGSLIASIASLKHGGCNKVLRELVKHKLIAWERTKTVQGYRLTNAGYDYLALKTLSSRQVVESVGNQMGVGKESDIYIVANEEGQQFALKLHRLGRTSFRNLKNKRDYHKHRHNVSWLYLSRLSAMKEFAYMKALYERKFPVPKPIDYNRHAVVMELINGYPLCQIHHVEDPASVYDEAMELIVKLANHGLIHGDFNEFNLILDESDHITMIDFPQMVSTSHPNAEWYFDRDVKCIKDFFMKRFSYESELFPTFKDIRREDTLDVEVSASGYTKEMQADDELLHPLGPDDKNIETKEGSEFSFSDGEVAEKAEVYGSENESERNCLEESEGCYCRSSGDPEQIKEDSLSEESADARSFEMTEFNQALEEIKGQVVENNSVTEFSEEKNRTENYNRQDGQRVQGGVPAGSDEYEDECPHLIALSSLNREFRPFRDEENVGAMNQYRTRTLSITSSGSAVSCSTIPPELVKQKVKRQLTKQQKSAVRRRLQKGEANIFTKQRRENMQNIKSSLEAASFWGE
UniProt P07437, sequence (P07437 whole entry): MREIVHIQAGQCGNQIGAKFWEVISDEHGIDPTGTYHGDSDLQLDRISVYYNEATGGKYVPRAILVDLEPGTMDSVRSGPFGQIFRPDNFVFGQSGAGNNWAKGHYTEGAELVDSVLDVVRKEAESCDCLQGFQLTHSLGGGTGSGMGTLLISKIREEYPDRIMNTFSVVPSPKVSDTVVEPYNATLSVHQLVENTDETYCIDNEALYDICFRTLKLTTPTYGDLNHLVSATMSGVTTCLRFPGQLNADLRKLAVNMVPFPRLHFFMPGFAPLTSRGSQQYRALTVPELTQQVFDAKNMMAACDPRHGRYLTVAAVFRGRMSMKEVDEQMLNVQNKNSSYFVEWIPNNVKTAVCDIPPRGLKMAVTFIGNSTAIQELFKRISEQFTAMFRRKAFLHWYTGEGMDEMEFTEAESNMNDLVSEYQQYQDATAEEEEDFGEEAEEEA
UniProt P45984, sequence (P45984 whole entry, looked up): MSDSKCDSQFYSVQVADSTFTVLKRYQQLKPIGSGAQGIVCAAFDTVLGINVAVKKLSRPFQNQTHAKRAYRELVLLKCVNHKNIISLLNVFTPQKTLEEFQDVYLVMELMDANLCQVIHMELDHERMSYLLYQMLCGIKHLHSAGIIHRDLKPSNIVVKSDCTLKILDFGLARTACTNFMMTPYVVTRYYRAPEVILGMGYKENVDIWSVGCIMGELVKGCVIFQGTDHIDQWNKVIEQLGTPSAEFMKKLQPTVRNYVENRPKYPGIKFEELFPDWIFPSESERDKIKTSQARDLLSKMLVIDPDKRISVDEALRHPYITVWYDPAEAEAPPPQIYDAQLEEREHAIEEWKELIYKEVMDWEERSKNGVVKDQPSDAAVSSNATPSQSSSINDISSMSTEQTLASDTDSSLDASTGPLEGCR

Row | Target | log2 fold change
1 | UniProt P07437 (peptide sequence: IREEYPDRIMNTFSVVPSPK, peptide start residue: 155) | -2.5
2 | PAK2 (peptide sequence: MTDEEIMEK, peptide start residue: 227) (UniProt Q13177) | -2.15
3 | KSR1 (peptide sequence: LSHDWLCYLAPEIVR, peptide start residue: 771) (UniProt Q8IVT5) | -0.299
4 | UniProt Q00537 (peptide sequence: LGEGTYATVYK, peptide start residue: 171) | -2.88
5 | UniProt P45984 (peptide sequence: DLKPSNIVVK, peptide start residue: 151) | -2.08
6 | MYBBP1A (peptide sequence: VLKGNTAEGCVHETQEK, peptide start residue: 933) (UniProt Q9BQG0) | 2.16
7 | SDAD1 (peptide sequence: TLYTHIVTDIK, peptide start residue: 136) (UniProt Q9NVU7) | -0.683
8 | UniProt Q9BVS4 (peptide sequence: VLTAVEMGMK, peptide start residue: 19) | -1.57
9 | SRRM1 (peptide sequence: KETESEAEDNLDDLEK, peptide start residue: 870) (UniProt Q8IYB3) | 1.54
